Source: PubChem BioAssay AID489037 (National Center for Advancing Translational Sciences (NCATS), 2010)
Where “and” joins values, the source holds several entries; their conditions need not be identical. Equal entries are not always repeated. Records with an inconclusive call do not appear. Calls of active or inactive are those of the source. The call rests on the fitted dose curve; in most records, active means well fitted inhibition curve with a large enough effect; inconclusive means small, poorly fitted or top-dose-only effect, or effect the other way; inactive means no such curve, though single readings can be large or run the other way.

The compounds below were run against Nuclear receptor ROR-gamma (Mus musculus) (UniProt P51450) (assay: Secondary confirmation assay for inhibitors of ROR gamma transcriptional activity). Conditions: Drosophila S2 Gal4-RORgamma UAS-luciferase reporter, 20 h; series mostly up to 92.2 µM; activity change, negative = inhibition: at the top concentration.
Chain of Nuclear receptor ROR-gamma (Mus musculus) (P51450 whole entry, looked up, the tested form may be a part): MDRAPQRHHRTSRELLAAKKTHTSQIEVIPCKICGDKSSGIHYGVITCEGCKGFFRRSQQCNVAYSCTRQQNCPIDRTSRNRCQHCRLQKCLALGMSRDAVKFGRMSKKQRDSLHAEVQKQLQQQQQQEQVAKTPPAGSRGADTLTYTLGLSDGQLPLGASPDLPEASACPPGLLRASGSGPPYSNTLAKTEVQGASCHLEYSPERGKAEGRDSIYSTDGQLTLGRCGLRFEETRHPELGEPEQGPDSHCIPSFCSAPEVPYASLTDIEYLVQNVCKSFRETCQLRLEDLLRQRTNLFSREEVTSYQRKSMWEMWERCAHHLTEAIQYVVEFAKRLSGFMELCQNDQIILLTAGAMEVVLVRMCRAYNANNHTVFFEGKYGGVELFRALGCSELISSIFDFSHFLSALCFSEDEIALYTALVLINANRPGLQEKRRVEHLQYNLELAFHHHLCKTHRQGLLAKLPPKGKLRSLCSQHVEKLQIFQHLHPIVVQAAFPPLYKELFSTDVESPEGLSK
How it was run: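 Drosophila Schneider cells stably expressing Gal4-DBD/ROR gamma fusion (metallothionein promoter) with UAS-Photinus luciferase reporter. Compound preincubated 1 hr, then copper sulfate 700 uM final added; 20 hr at ambient temperature, luminescence read.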

| SMILES | Potency | activity change, negative = inhibition |
| --- | --- | --- |
| COc1cc(O)c(C(CC(=O)N2CCCCC2C)c2ccc3c(c2)OCO3)c(OC)c1 (configuration not stated) | 25.7 µM (active) | – |
| COc1ccc(-c2c[n+]3c(n2-c2ccc(C)cc2)CCCCC3)cc1 | 11.5 µM (active) | – |
| COc1cc(O)c(C(CC(=O)N2CCC(C)CC2)c2ccc(OC)c(OC)c2)c(OC)c1 (configuration not stated) | – | -29.8% (inactive) |
| O=C(NC(=S)Nc1nc(-c2ccccc2)cs1)c1cccnc1 | 5.12 µM (active) | – |
| COc1cc(OC)c(C(CC(=O)N2CCCC(C)C2)c2ccc3c(c2)OCO3)c(OCc2ccccc2)c1 (configuration not stated) | 6.45 µM (active) | – |
| C[C@H]1O[C@@H](O[C@H]2[C@@H](O)C[C@@H](O[C@H]3[C@@H](O)C[C@H](O[C@H]4CC[C@@]5(C)[C@H](CC[C@@H]6[C@@H]5CC[C@]5(C)[C@@H](C7=CC(=O)OC7)CC[C@]65O)C4)O[C@@H]3C)O[C@@H]2C)C[C@H](O)[C@@H]1O | 1.44 µM (active) | – |
| COc1ccc(C)c(O)c1C(CC(=O)N1CCCC(C)C1)c1ccc2c(c1)OCO2 (configuration not stated) | 40.7 µM (active) | – |
| COc1cc(O)c(C(CC(=O)N2CCc3ccccc3C2)c2ccc3c(c2)OCO3)c(OC)c1 (configuration not stated) | – | -29.7% (inactive) |
| CCOc1ccc(-c2cc(CCCC(=O)NCc3cccnc3)no2)cc1 | 0.724 µM (active) | – |
| COc1cc(O)c(C(CC(=O)N2CCCC(C)C2)c2ccc3ccccc3c2)c(OC)c1 (configuration not stated) | 5.75 µM (active) | – |
| COc1ccccc1C(CC(=O)Nc1ccc(F)cc1)c1ccccc1 (configuration not stated) | – | -21% (inactive) |
| COc1cc(O)c(C(CC(=O)N2CC(C)OC(C)C2)c2ccc3c(c2)OCO3)c(OC)c1 (configuration not stated) | 1.29 µM (active) | – |
| COc1cc(O)c(C(CC(=O)N2CCOCC2)c2ccc3c(c2)OCO3)c(OC)c1 (configuration not stated) | – | -21.1% (inactive) |
| COCOc1cc(OC)cc(OC)c1C(CC(=O)N1CC(C)CC(C)C1)c1ccc2c(c1)OCO2 (configuration not stated) | 4.07 µM (active) | – |
| CCOc1ncccc1C(=O)OCC(=O)Nc1ccc(-c2nc3ccc(C)cc3s2)cc1 | 0.407 µM (active) | – |
| CC(C)[C@H](NC(=O)C1CCN(C(=O)[C@@H]2CCCN2C(=O)OC(C)(C)C)CC1)C(=O)NCc1ccc(F)cc1 | 32.3 µM (active) | – |
| COc1cc(O)c(C(CC(=O)N2CCCC(C)C2)c2ccc3c(c2)OCO3)c(OC)c1 (configuration not stated) | 3.63 µM (active) and 3.23 µM (active) | – |
| CC(C)(C)c1ccc([S+](=O)([O-])Nc2ccccc2C(O)(C(F)(F)F)C(F)(F)F)cc1 | 16.2 µM (active) | – |
| CC(C)(C)c1ccc(-c2noc(CCC(=O)Nc3cccnc3)n2)cc1 | 0.257 µM (active) | – |

| SMILES | Potency | activity change, negative = inhibition |
| --- | --- | --- |
| COc1cc(O)c(C(CC(=O)N(Cc2ccccc2)Cc2ccccc2)c2ccc3c(c2)OCO3)c(OC)c1 (configuration not stated) | – | -6.12% (inactive) |
| COc1cc(O)c(C(CC(=O)N2CCCC(C)(C)C2)c2ccc3c(c2)OCO3)c(OC)c1 (configuration not stated) | 5.12 µM (active) | – |
| COc1cc(O)c(C(CC(=O)N2CCC(C)CC2)c2ccc(C)cc2)c(OC)c1 (configuration not stated) | 14.4 µM (active) | – |
| Cc1ccc(-c2cn(-c3ccccc3)c3[n+]2CCCS3)cc1 | 28.8 µM (active) | – |
| COc1cc(O)c(C(CC(=O)Nc2cccc3ccccc23)c2ccc3c(c2)OCO3)c(OC)c1 (configuration not stated) | – | -23.2% (inactive) |
| CCn1cc(C(=O)O)c(=O)c2cnc(N3CCN(C(=S)NC(=O)c4ccccc4)CC3)nc21 | 11.5 µM (active) | – |
| COc1ccc(C(=O)/C=C/c2ccc(OC)cc2OC)c(O)c1 | 0.575 µM (active) | – |
| Cc1cc(C)nc(-n2nc(C)cc2NC(=O)CNC(C)c2ccccc2)n1 (configuration not stated) | 5.75 µM (active) | – |
| O=S(=O)(c1ccc(NC(=S)N/N=C/c2ccc(Oc3ccccc3)cc2)cc1)N1CCOCC1 | 1.15 µM (active) | – |
| COc1cc(O)c(C(CC(=O)N(C)c2cccc(C)c2)c2ccc3c(c2)OCO3)c(OC)c1 (configuration not stated) | – | -23.4% (inactive) |
| COc1cc(O)c(C(CC(=O)N2CC(C)NC(C)C2)c2ccc3c(c2)OCO3)c(OC)c1 (configuration not stated) | – | -16.5% (inactive) |
| C=C1Nc2c(-c3ccc(F)cc3)cnn2C(N)=C1c1ccccc1 | 0.0911 µM (active) | – |
| COc1cc(O)c(C(CC(=O)N2CCCCC2)c2ccc(C)cc2)c(OC)c1 (configuration not stated) | 32.3 µM (active) | – |
| CCOC(=O)c1sc(NC(=O)c2cc3c(s2)CCC(C)C3)nc1C (configuration not stated) | 0.144 µM (active) | – |
| COc1ccc2nc(NNC(=O)COc3ccccc3)sc2c1 | 4.57 µM (active) | – |
| CCOc1ccc(C(CC(=O)N2CCCC(C)C2)c2c(O)cc(OC)cc2OC)cc1 (configuration not stated) | 4.07 µM (active) | – |
| COc1cc(O)c(C(CC(=O)N2CCCC(C)C2)c2cccs2)c(OC)c1 (configuration not stated) | 7.24 µM (active) | – |
| COc1cc(O)c(C(CC(=O)N2CCCC(C)C2)c2ccccc2C)c(OC)c1 (configuration not stated) | 7.24 µM (active) | – |
